Test systems include HCT-15 colon; HT29 colon; SNB-75 CNS; SNB-19 CNS; U251 CNS; SK-MEL-5 melanoma; UACC-62 melanoma; LOX IMVI melanoma; SK-MEL-28 melanoma; EKVX NSCLC; SN12C renal; UO-31 renal; TK-10 renal; ACHN renal; CAKI-1 renal; A498 renal; CCRF-CEM leukemia; MOLT-4 leukemia; PC-3 prostate; SK-MEL-2 melanoma.
Common to all, as to assay: NCI-60 one-dose screen, 48 h (100 = growth as untreated, 0 = no growth, -100 = all killed)
Holding throughout (conditions): 10 µM unless noted

Where “and” joins values, the source holds several entries; their conditions need not be identical. Equal values may be shown once. Compounds without any hit were thinned out: in the full panel of roughly 83,000, 20% have a hit.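 For each line, cells grew in 96-well plates with the test compound present at a single concentration for 48 hours.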 Calls of active or inactive are those of the source. How the source made its calls: active means growth percent below 10; inactive means the rest.

As to `COc1ccc(/C=C2/C(=O)N=C3N2NC(c2ccccc2)=CN3c2ccccc2)cc1`, the growth was 109% (inactive) in the assay with HCT-15 colon; 109% (inactive) in the assay on HT29 colon; 98.1% (inactive) in the assay with SNB-75 CNS; 97.7% (inactive) in the assay with SNB-19 CNS; 99.4% (inactive) in the assay on U251 CNS; 97.4% (inactive) in the assay with SK-MEL-5 melanoma. In addition, the growth was 94.2% (inactive) in the assay with UACC-62 melanoma; 87.8% (inactive) with LOX IMVI melanoma; 108% (inactive) with SK-MEL-28 melanoma; 103% (inactive) in the assay on EKVX NSCLC; 96% (inactive) in the assay on SN12C renal; 77.4% (inactive) with UO-31 renal. The growth in the assay with TK-10 renal was 124% (inactive); in the assay on ACHN renal, 96.2% (inactive); in the assay on CAKI-1 renal it was 88.4% (inactive); in the assay with A498 renal, 107% (inactive); in the assay with CCRF-CEM leukemia, 101% (inactive); in the assay on MOLT-4 leukemia, 106% (inactive).
Take `CN1CCN(c2ccc(/C=C/C(=O)c3ccc(O)cc3)cc2)CC1`: the growth with HCT-15 colon was 91.1% (inactive); in the assay with HT29 colon, 100% (inactive); with SNB-75 CNS, 85.6% (inactive); in the assay with SNB-19 CNS, 99.6% (inactive); in the assay with PC-3 prostate it was 93.1% (inactive); in the assay on SK-MEL-5 melanoma, 94.1% (inactive). Further, the growth in the assay with UACC-62 melanoma was 92.7% (inactive); in the assay with LOX IMVI melanoma it was 95.4% (inactive); in the assay with SK-MEL-28 melanoma it was 98.8% (inactive); in the assay on SK-MEL-2 melanoma, 102% (inactive); in the assay with EKVX NSCLC, 83.7% (inactive); in the assay on SN12C renal, 94.1% (inactive). For the same molecule, the growth was 85.3% (inactive) with UO-31 renal; 122% (inactive) in the assay on TK-10 renal; 105% (inactive) with ACHN renal; 98.9% (inactive) with CAKI-1 renal; 82.9% (inactive) in the assay with A498 renal; 102% (inactive) with CCRF-CEM leukemia. Further, the growth in the assay with MOLT-4 leukemia was 95% (inactive).
With `Clc1cccc(Nc2ncnc3ccc(-c4cncc(-n5cnnn5)c4)cc23)c1`, the growth is 70.2% (inactive) with HCT-15 colon; 74% (inactive) with HT29 colon; 59.9% (inactive) in the assay on SNB-75 CNS; 79.5% (inactive) with SNB-19 CNS; 42.9% (inactive) in the assay on PC-3 prostate; 65.8% (inactive) in the assay with SK-MEL-5 melanoma. For the same molecule, the growth is 85.3% (inactive) with UACC-62 melanoma; 70.3% (inactive) in the assay on LOX IMVI melanoma; 97.3% (inactive) in the assay with SK-MEL-28 melanoma; 106% (inactive) in the assay on SK-MEL-2 melanoma; 26.6% (inactive) with EKVX NSCLC; 75% (inactive) with SN12C renal. For the same molecule, the growth in the assay with UO-31 renal is 32.1% (inactive); in the assay on TK-10 renal it was 7.65% (active); in the assay on ACHN renal, 28.9% (inactive); with CAKI-1 renal, 24.3% (inactive); with A498 renal it was -7.13% (active); with CCRF-CEM leukemia, 75.2% (inactive). Also, in the assay with MOLT-4 leukemia, the growth is 58.9% (inactive).
In the case of `COc1cc(CNC(=O)CCCC/C=C/C(C)C)ccc1OCc1cn(-c2ccc([N+](=O)[O-])cc2)nn1`, the growth in the assay on HCT-15 colon is 96.2% (inactive); with HT29 colon it was 98.1% (inactive); in the assay on SNB-75 CNS it was 83.9% (inactive); with SNB-19 CNS it was 97.4% (inactive); with PC-3 prostate it was 78% (inactive); with SK-MEL-5 melanoma, 76.1% (inactive). In addition, the growth with UACC-62 melanoma was 69.3% (inactive); in the assay on LOX IMVI melanoma, 89.5% (inactive); in the assay with SK-MEL-28 melanoma, 102% (inactive); in the assay with SK-MEL-2 melanoma it was 92% (inactive); in the assay on EKVX NSCLC, 75.3% (inactive); in the assay with SN12C renal, 91.7% (inactive). Also, the growth in the assay on UO-31 renal was 60.6% (inactive); with TK-10 renal, 92.7% (inactive); with ACHN renal it was 90.7% (inactive); in the assay with CAKI-1 renal it was 96.7% (inactive); with A498 renal, 82% (inactive); in the assay with CCRF-CEM leukemia, 84.9% (inactive). For the same molecule, the growth in the assay on MOLT-4 leukemia was 79.3% (inactive).
Take `CCCCCCCCCCCCCCCC[N+](C)(C)CCN(Cc1ccc(OC)cc1)c1ncccn1`: the growth in the assay with HCT-15 colon was 74.4% (inactive) and 94.5% (inactive); in the assay with HT29 colon it was -100% (active) and 18.2% (inactive); in the assay with SNB-75 CNS it was 51.9% (inactive) and 13% (inactive); with SNB-19 CNS, -48.7% (active) and 41.9% (inactive); with PC-3 prostate it was -78% (active) and 15.4% (inactive); in the assay with SK-MEL-5 melanoma, 8.82% (active) and 39.8% (inactive). Besides, the growth with UACC-62 melanoma is -39.6% (active) and 19% (inactive); in the assay with LOX IMVI melanoma, -76.8% (active) and 23.8% (inactive); in the assay on SK-MEL-28 melanoma it was 33.3% (inactive) and 52.9% (inactive); with SK-MEL-2 melanoma it was 59.8% (inactive); with EKVX NSCLC, -84.6% (active); with SN12C renal, -57.9% (active) and 34% (inactive). Moreover, the growth in the assay on UO-31 renal was 9.57% (active) and 80.3% (inactive); in the assay with TK-10 renal, -90.3% (active) and 71.7% (inactive); in the assay with ACHN renal it was 45.7% (inactive) and 67% (inactive); with CAKI-1 renal, 44.1% (inactive); in the assay with A498 renal it was -70.4% (active); with CCRF-CEM leukemia it was -53.1% (active) and 23.7% (inactive). Besides, the growth with MOLT-4 leukemia was -52% (active) and 23.9% (inactive).
Regarding `Nc1nc(Nc2ccc(F)cc2)nn1C(=O)c1cc(Cl)ccc1Cl`, the growth was 69.1% (inactive) with HCT-15 colon; 70.8% (inactive) with HT29 colon; 76.7% (inactive) in the assay on SNB-75 CNS; 65.8% (inactive) in the assay with SNB-19 CNS; 75.6% (inactive) in the assay on PC-3 prostate; 87% (inactive) in the assay on SK-MEL-5 melanoma. Also, the growth with UACC-62 melanoma is 60.8% (inactive); in the assay on LOX IMVI melanoma, 48.4% (inactive); in the assay on SK-MEL-28 melanoma, 86% (inactive); in the assay with SK-MEL-2 melanoma it was 97.3% (inactive); with EKVX NSCLC it was 99.7% (inactive); with SN12C renal, 68% (inactive). The growth in the assay on UO-31 renal was 64.7% (inactive); with TK-10 renal, 104% (inactive); in the assay with ACHN renal it was 58.9% (inactive); in the assay with CAKI-1 renal it was 51.6% (inactive); with A498 renal, 68.4% (inactive); with CCRF-CEM leukemia it was 60.4% (inactive). In addition, the growth in the assay with MOLT-4 leukemia was 75.4% (inactive).
`COc1cc(CO)cc2cc3ccccc3nc12`: the growth was 106% (inactive) with HCT-15 colon; 103% (inactive) in the assay on HT29 colon; 74.7% (inactive) in the assay on SNB-75 CNS; 97.1% (inactive) with SNB-19 CNS; 104% (inactive) in the assay on PC-3 prostate; 105% (inactive) in the assay on SK-MEL-5 melanoma. Further, the growth is 98.7% (inactive) with UACC-62 melanoma; 100% (inactive) in the assay on LOX IMVI melanoma; 113% (inactive) in the assay on SK-MEL-28 melanoma; 102% (inactive) in the assay with EKVX NSCLC; 101% (inactive) with SN12C renal; 81.7% (inactive) in the assay on UO-31 renal. The growth was 118% (inactive) with TK-10 renal; 105% (inactive) in the assay on ACHN renal; 93.6% (inactive) in the assay on CAKI-1 renal; -22.1% (active) in the assay with A498 renal; 99.1% (inactive) in the assay on CCRF-CEM leukemia; 99.4% (inactive) in the assay on MOLT-4 leukemia.
Turning to `N#CSc1c[nH]c2ccc(/C=C/C(=O)/C=C(/C=C/c3ccc4[nH]cc(SC#N)c4c3)OB(F)F)cc12`, the growth in the assay on HCT-15 colon was -73.7% (active); in the assay with HT29 colon, -53.6% (active); in the assay with SNB-75 CNS, 18% (inactive); in the assay with SNB-19 CNS, 38.2% (inactive); with PC-3 prostate it was -22.5% (active); in the assay with SK-MEL-5 melanoma, 9.1% (active). In addition, the growth in the assay with UACC-62 melanoma is -43% (active); in the assay on LOX IMVI melanoma, -91.4% (active); in the assay with SK-MEL-28 melanoma, -1.41% (active); in the assay on SK-MEL-2 melanoma, -30.3% (active); in the assay on EKVX NSCLC, -5.64% (active); in the assay on SN12C renal it was -38.1% (active). Besides, the growth in the assay with UO-31 renal is -99.3% (active); in the assay with TK-10 renal it was -0.38% (active); in the assay with ACHN renal, -86.4% (active); in the assay on CAKI-1 renal, -71.5% (active); in the assay with A498 renal, 69.1% (inactive); in the assay on CCRF-CEM leukemia, -27.7% (active). For the same molecule, the growth in the assay with MOLT-4 leukemia was -37.9% (active).
With `CCN1C(=S)N(CC)C2C1NC(=S)N2/N=C/C=C/c1ccccc1` (stereo not given), the growth was 26.5% (inactive) with HCT-15 colon; 5.26% (active) in the assay with HT29 colon; -21.6% (active) in the assay with SNB-75 CNS; 31.4% (inactive) with SNB-19 CNS; 36.5% (inactive) in the assay on PC-3 prostate; 25% (inactive) with SK-MEL-5 melanoma. Also, the growth is 24.5% (inactive) with UACC-62 melanoma; 37.6% (inactive) with LOX IMVI melanoma; 53.6% (inactive) in the assay on SK-MEL-28 melanoma; 46.7% (inactive) in the assay on SK-MEL-2 melanoma; 62.5% (inactive) in the assay on EKVX NSCLC; 40.8% (inactive) in the assay with SN12C renal. Moreover, the growth is 40% (inactive) with UO-31 renal; 69.2% (inactive) in the assay on TK-10 renal; 39.3% (inactive) in the assay with ACHN renal; 30.4% (inactive) in the assay with CAKI-1 renal; 0.507% (active) with A498 renal; 14.7% (inactive) in the assay on CCRF-CEM leukemia. Moreover, the growth in the assay with MOLT-4 leukemia was 26.4% (inactive).
Turning to `COc1ccc2nc3cc(Cl)ccc3c(NCCCNCCC(C)O)c2c1` (stereo not given), the growth in the assay with HCT-15 colon is 2.36% (active); in the assay on HT29 colon it was 4% (active); with SNB-75 CNS, -58.8% (active); with SNB-19 CNS it was -25.6% (active); in the assay with PC-3 prostate it was -50% (active); in the assay on SK-MEL-5 melanoma, -96.7% (active). The growth with UACC-62 melanoma is -57% (active); with LOX IMVI melanoma it was -68% (active); in the assay with SK-MEL-28 melanoma, -59.3% (active); in the assay with SK-MEL-2 melanoma, -48.2% (active); in the assay with EKVX NSCLC, -7.41% (active); in the assay with SN12C renal, -25.9% (active). Moreover, the growth was -28.1% (active) in the assay on UO-31 renal; 8.67% (active) in the assay on TK-10 renal; -3.91% (active) in the assay with CAKI-1 renal; -24% (active) with CCRF-CEM leukemia; -18.1% (active) in the assay on MOLT-4 leukemia.
With `CN(C)CCCn1c2nc(=O)[nH]c(=O)c-2nc2cc(Cl)c(Cl)cc21`, the growth was 87% (inactive) in the assay with HCT-15 colon; 20.9% (inactive) in the assay on HT29 colon; 99.9% (inactive) in the assay on SNB-75 CNS; 100% (inactive) in the assay on SNB-19 CNS; 60.2% (inactive) with PC-3 prostate; 78.3% (inactive) in the assay with SK-MEL-5 melanoma. For the same molecule, the growth with UACC-62 melanoma is 97.9% (inactive); in the assay on LOX IMVI melanoma it was 41.2% (inactive); with SK-MEL-28 melanoma it was 106% (inactive); in the assay on SK-MEL-2 melanoma it was 112% (inactive); in the assay on EKVX NSCLC, 103% (inactive); in the assay on SN12C renal it was 70.5% (inactive). The growth in the assay with UO-31 renal was 80.9% (inactive); with TK-10 renal, 80.5% (inactive); in the assay on ACHN renal, 87.8% (inactive); in the assay on CAKI-1 renal, 79% (inactive); in the assay on A498 renal it was 92.1% (inactive); in the assay on CCRF-CEM leukemia, 45.6% (inactive). Also, the growth in the assay with MOLT-4 leukemia was 64.8% (inactive).
